Values joined by “and” are separate entries in the source; they are usually repeats but may differ in a detail not shown here. Equal entries are not always repeated. Results filed as inconclusive are left out. Some structures have more than one record in an assay (separate samples or runs), and their calls can disagree. Active and inactive are the calls of the source. Unless noted, calls follow the shape of the dose curve; as a rule, active = well fitted curve in the direction sought with a large enough effect in the repeat runs; inconclusive = weak or mixed curves; inactive = no such curve, though single readings can be large; an effect the other way counts as inactive or inconclusive.
Assays:
[1] = qHTS assay to identify small molecule antagonists of the glucocorticoid receptor (GR) signaling pathway - cell viability counter screen (AID 720693); also: nearly all actives have a fitted effect of over 55% in size
[2] = qHTS assay for identifying genotoxic compounds that show differential cytotoxicity against isogenic chicken DT40 cell lines with known DNA damage response pathways - wild type cell line (AID 743012); also: nearly all actives have a fitted effect of over 60% in size; also: potency is read from the fitted curve at half-maximal effect
Summary of the method: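 Wild-type DT40 cells (300/well) exposed to compounds for 40 hours at 37 C/5% CO2. Viability read by CellTiter-Glo luminescence after 30 min at room temperature.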

[3] = qHTS assay for identifying genotoxic compounds that show differential cytotoxicity against isogenic chicken DT40 cell lines with known DNA damage response pathways - Rev3 mutant cell line (AID 743014); also: nearly all actives have a fitted effect of over 55% in size; also: potency is read from the fitted curve at half-maximal effect
[4] = qHTS assay for identifying genotoxic compounds that show differential cytotoxicity against isogenic chicken DT40 cell lines with known DNA damage response pathways - Rad54/Ku70 mutant cell line (AID 743015); also: nearly all actives have a fitted effect of over 60% in size; also: potency is read from the fitted curve at half-maximal effect
[5] = qHTS assay to identify small molecule antagonists of the androgen receptor (AR) signaling pathway - cell viability counter screen (AID 743033; also: nearly all actives have a fitted effect of over 45% in size)
[6] = target: Androgen receptor (Homo sapiens) (UniProt P10275); assay: qHTS assay to identify small molecule antagonists of the androgen receptor (AR) signaling pathway (AID 743035; active = well fitted inhibition curve with a large enough effect in the signal ratio in the repeat runs, not every such curve was filed as active; the % refers to the signal ratio)
Sequence of Androgen receptor (Homo sapiens) (P10275 whole entry, looked up): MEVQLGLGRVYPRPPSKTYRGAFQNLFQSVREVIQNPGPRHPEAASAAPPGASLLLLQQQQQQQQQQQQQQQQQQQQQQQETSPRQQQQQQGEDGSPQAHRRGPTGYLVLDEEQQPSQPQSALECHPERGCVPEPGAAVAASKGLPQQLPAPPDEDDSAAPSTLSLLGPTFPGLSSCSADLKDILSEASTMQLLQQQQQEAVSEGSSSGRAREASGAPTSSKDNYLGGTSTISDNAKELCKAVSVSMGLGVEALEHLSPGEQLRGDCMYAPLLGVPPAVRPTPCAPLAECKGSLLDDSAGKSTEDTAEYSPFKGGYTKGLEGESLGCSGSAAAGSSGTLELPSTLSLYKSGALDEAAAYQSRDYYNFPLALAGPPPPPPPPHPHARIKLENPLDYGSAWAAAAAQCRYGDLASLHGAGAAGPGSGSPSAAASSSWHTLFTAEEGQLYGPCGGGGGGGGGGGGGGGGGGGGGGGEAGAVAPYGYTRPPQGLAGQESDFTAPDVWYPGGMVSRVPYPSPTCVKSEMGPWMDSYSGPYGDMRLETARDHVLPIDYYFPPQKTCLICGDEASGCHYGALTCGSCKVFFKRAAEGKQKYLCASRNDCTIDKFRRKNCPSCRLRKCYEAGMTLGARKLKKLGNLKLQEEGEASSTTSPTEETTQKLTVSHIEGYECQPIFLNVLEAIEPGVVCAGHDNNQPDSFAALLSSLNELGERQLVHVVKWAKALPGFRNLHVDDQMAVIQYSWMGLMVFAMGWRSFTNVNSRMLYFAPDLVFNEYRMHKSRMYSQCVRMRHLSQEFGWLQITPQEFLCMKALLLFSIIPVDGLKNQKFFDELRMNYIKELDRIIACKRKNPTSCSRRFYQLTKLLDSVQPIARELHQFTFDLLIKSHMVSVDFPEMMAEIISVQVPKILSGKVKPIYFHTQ
Summary of the method: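 HEK293 cells stably carrying UAS-beta-lactamase reporter, 2,000/well, given compounds plus R1881 agonist and incubated 16 h at 37C. LiveBLAzer B/G FRET substrate then added for 2 h at room temperature before fluorescence reading.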

[7] = target: Androgen receptor (Homo sapiens) (UniProt P10275); assay: qHTS assay to identify small molecule agonists of the androgen receptor (AR) signaling pathway (AID 743036; active = well fitted activation curve with a large enough effect in the signal ratio in the repeat runs, with a control signal flat, not every such curve was filed as active; the % refers to the signal ratio)
Summary of the method: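 Reporter line: GeneBLAzer AR-UAS-bla-GripTite (HEK293). Steps: plate cells, 4 h rest, add compounds, 16 h at 37C, add LiveBLAzer B/G substrate, 2 h at RT, read fluorescence.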

[8] = target: Androgen receptor (Homo sapiens) (UniProt P10275); assay: qHTS assay to identify small molecule agonists of the androgen receptor (AR) signaling pathway using the MDA cell line (AID 743040; also: nearly all actives have a fitted effect of over 20% in size)
Summary of the method: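 Human breast carcinoma MDA-kb2 reporter cells (MMTV-luc, AR/GR elements) were treated for 16 h at 37C in 0% CO2 following a 5 h settling period. Signal was quantified by ONE-Glo luminescence.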

[9] = qHTS assay to identify small molecule antagonists of the androgen receptor (AR) signaling pathway using the MDA cell line - cell viability counter screen (AID 743041; also: nearly all actives have a fitted effect of over 45% in size)
Summary of the method: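 Same-well cytotoxicity was assessed by CellTiter-Fluor in MDA-kb2 AR-luc cells after 16 h of compound treatment under R1881 agonism.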

[10] = target: Androgen receptor (Homo sapiens) (UniProt P10275); assay: qHTS assay to identify small molecule antagonists of the androgen receptor (AR) signaling pathway using the MDA cell line (AID 743042; also: nearly all actives have a fitted effect of over 55% in size)
Summary of the method: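 MDA-kb2 breast carcinoma cells carrying MMTV-luciferase (AR/GR responsive) were co-treated with compounds and the agonist R1881 for 16 h at 37C. Inhibition read as ONE-Glo luminescence; CellTiter-Fluor fluorescence measured in parallel for cytotoxicity.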

[11] = qHTS assay to identify small molecule antagonists of the thyroid receptor (TR) signaling pathway (AID 743065); also: nearly all actives have a fitted effect of over 55% in size; also: potency is read from the fitted curve at half-maximal effect
Summary of the method: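 GH3.TRE-Luc rat pituitary cells (two TREs driving luciferase) were dosed with compound, then stimulated with 1 nM T3 (final) for 23.5 h at 37 C. ONE-Glo luminescence was the read-out, with CellTiter-Fluor fluorescence as the cytotoxicity counter-screen.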

[12] = test system: thyroid hormone receptor (rat, GH3 cells); assay: qHTS assay to identify small molecule agonists of the thyroid receptor (TR) signaling pathway (AID 743066; calls by dose curve)
[13] = target: Estrogen receptor (Homo sapiens) (UniProt P03372); assay: qHTS assay to identify small molecule antagonists of the estrogen receptor alpha (ER-alpha) signaling pathway (AID 743069; active = well fitted curve in the direction sought with a large enough effect in the signal ratio in the repeat runs, not every such curve was filed as active; the % refers to the signal ratio)
Sequence of Estrogen receptor (Homo sapiens) (P03372 whole entry, looked up): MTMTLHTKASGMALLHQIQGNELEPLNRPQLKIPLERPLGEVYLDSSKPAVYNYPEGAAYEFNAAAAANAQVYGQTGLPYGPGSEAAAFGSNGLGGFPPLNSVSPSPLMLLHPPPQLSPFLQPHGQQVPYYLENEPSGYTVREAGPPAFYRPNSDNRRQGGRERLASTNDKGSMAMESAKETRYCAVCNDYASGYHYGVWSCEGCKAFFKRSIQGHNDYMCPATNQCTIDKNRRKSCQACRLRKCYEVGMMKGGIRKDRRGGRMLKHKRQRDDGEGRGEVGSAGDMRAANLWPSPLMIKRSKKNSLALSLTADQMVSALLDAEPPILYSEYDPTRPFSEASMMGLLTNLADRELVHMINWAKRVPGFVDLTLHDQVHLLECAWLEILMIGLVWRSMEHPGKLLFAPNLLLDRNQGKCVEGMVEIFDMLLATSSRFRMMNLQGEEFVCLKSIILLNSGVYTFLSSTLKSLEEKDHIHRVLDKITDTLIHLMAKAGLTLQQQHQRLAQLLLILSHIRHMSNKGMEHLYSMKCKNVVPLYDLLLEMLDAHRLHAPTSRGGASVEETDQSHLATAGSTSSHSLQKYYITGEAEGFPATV
Summary of the method: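 Reporter cells (ER-alpha-bla, HEK293 background) are conditioned overnight in stripped-serum medium (2% charcoal-stripped FBS). Compound and 17beta-estradiol exposure runs 18 hr at 37C, 5% CO2.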

[14] = qHTS assay to identify small molecule antagonists of the estrogen receptor alpha (ER-alpha) signaling pathway - cell viability counter screen (AID 743074; calls by dose curve;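 also: HEK293 cells carrying ER-alpha-UAS-bla reporter stimulated with 17beta-estradiol; nearly all actives have a fitted effect of over 45% in size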)
[15] = target: Estrogen receptor (Homo sapiens) (UniProt P03372); assay: qHTS assay to identify small molecule agonists of the estrogen receptor alpha (ER-alpha) signaling pathway (AID 743075; calls by dose curve;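 also: HEK293 GripTite cells with ER-alpha and UAS-driven beta-lactamase reporter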)
[16] = target: Estrogen receptor (Homo sapiens) (UniProt P03372); assay: qHTS assay to identify small molecule agonists of the estrogen receptor alpha (ER-alpha) signaling pathway using the BG1 cell line (AID 743079); also: nearly all actives have a fitted effect of over 20% in size; also: potency is read from the fitted curve at half-maximal effect
[17] = qHTS assay to identify small molecule antagonists of the estrogen receptor alpha (ER-alpha) signaling pathway using the BG1 cell line (AID 743080; calls by dose curve;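 also: BG1 cells stimulated with 17beta-estradiol alongside compound; series mostly up to about 70 µM; nearly all actives have a fitted effect of over 25% in size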)
Summary of the method: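 BG1-Luc-4E2 cells (endogenous full-length ER-alpha, 4xERE luciferase) hormone-starved 5 days in charcoal-stripped FBS, plated 4,000/well for 24 h, then compound plus 17beta-estradiol for 21.5 h at 37 C; ONE-Glo luminescence read.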

[18] = qHTS assay to identify small molecule antagonists of the estrogen receptor alpha (ER-alpha) signaling pathway using the BG1 cell line - cell viability counter screen (AID 743081);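 also: compound given together with 17beta-estradiol as the ER stimulus; series mostly up to about 70 µM; nearly all actives have a fitted effect of over 45% in size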
[19] = target: Aromatase (Homo sapiens) (UniProt P11511); assay: qHTS assay to identify aromatase inhibitors (AID 743083)
Sequence of Aromatase (Homo sapiens) (P11511 whole entry, looked up): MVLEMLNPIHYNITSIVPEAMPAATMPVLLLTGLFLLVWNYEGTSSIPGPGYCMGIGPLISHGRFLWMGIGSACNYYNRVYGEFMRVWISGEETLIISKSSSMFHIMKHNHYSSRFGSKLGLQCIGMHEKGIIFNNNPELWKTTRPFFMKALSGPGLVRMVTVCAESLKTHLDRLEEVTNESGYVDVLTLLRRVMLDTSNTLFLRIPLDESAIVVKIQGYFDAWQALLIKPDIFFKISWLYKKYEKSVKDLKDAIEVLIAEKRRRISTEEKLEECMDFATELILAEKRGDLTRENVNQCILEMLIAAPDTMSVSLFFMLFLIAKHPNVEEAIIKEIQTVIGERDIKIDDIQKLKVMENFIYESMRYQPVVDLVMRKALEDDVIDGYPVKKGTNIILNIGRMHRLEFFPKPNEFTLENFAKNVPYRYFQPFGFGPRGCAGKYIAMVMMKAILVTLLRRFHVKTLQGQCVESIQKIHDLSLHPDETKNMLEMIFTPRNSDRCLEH

[20] = qHTS assay to identify small molecule antagonists of the thyroid receptor (TR) signaling pathway - cell viability counter screen (AID 743064); also: nearly all actives have a fitted effect of over 50% in size; also: potency is read from the fitted curve at half-maximal effect
Summary of the method: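 Plate GH3.TRE-Luc cells; incubate 4 h at 37 °C; add compound, then T3 to 1 nM final; incubate 23.5 h; add CellTiter-Fluor; incubate 30 min at 37 °C, 5% CO2; read fluorescence.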

Measured: Potency

COCCOCCOC
not listed: [20]
inactive: all other assays above

O=C1OC(c2ccc(O)cc2)(c2ccc(O)cc2)c2ccccc21
inactive: [1] | [5] | [7] | [8] | [9] | [10] | [14] | [18] | [19]
active: [2] 38.3 µM | [3] 17.1 µM | [4] 27.1 µM

CC(=O)Oc1ccccc1C(=O)O
not listed: [11] | [12] | [20]
inactive: all other assays above

CCN1CCCC1=O
not listed: [6] | [7] | [8] | [10]
inactive: all other assays above

C=CCOC(=O)CC(C)C
not listed: [6] | [7] | [8] | [10]
inactive: all other assays above

CC(=O)c1ccc(S(=O)(=O)NC(=O)NC2CCCCC2)cc1
inactive: all assays above

O=c1c(-c2ccc(O)cc2)coc2cc(O)cc(O)c12
active: [2] 11.9 µM and 30.6 µM | [3] 21.1 µM and 53.5 µM and 48.6 µM | [4] 11.9 µM and 47.7 µM and 27.3 µM | [20] 21.1 µM and 47.7 µM | [11] 11.9 µM and 47.7 µM and 21.7 µM
not listed: [6] | [7] | [13] | [15] | [16] | [17]
inactive: all other assays above

CCCCCCCCCCCCCC(=O)OC(C)C
29.8 µM (active) and inactive: [16]
not listed: [20]
inactive: all other assays above

COc1ccccc1O
not listed: [6] | [7] | [8] | [10]
inactive: all other assays above

CC(O)COc1ccccc1 (configuration not stated)
not listed: [13] | [15] | [16] | [17]
inactive: all other assays above

Cc1c(N(C)C)c(=O)n(-c2ccccc2)n1C
not listed: [6] | [7] | [8] | [10]
inactive: all other assays above

c1ccc2[nH]c(-c3cscn3)nc2c1
inactive and 48.6 µM (active): [4]
inactive and 54.5 µM (active): [3]
inactive and 69 µM (active): [2]
active: [16] 16.8 µM and 24.5 µM and 9.69 µM
not listed: [17]
inactive: all other assays above

COc1ccc(O)cc1
not listed: [13] | [15] | [16] | [17]
inactive: all other assays above

NC(=O)N1c2ccccc2C=Cc2ccccc21
inactive and 30.6 µM (active): [2] | [3]
inactive and 54.5 µM (active): [4]
not listed: [6] | [7] | [8] | [10]
inactive: all other assays above

Reference: PubChem BioAssay (Tox21)
